In PubChem BioAssay AID1347426 (Functional Genomics Laboratory (NCATS/FGL), 2020) one finds median seed-adjusted z-score data, which are given here for 108 sequences.

Screen size: about 31,000 sequences; about 1,400 (4.5%) were called active. Shown is part of a subset that was picked to be rich in actives. Values without a mark were called inactive.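 How the source made its calls: active means median seed-adjusted z-score above 1 or below -1; inactive means the rest.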

A short description of this assay: Novel Modifiers of Survival Motor Neuron (SMN) Protein: Gene Identification via Genome-wide siRNA Screen. Particulars: HEK293T SMN2-luciferase reporter, siRNA knockdown, 72 h; actives lie on both sides. The text has this: Spinal muscular atrophy (SMA) is the most common neuromuscular autosomal recessive disorder and one of the leading genetic causes of infant death. SMA results from mutations inducing loss of function or deletion in the survival of motor neuron-1 gene (SMN1), leading to deficiency of the survival motor neuron (SMN) protein. Although a second nearly identical gene, SMN2, is retained in humans, its expression primarily produces an aberrantly spliced isoform that is largely unstable and quickly degraded. We performed a genome-wide RNAi screen using a cell-based reporter assay to identify genes and pathways that modulate SMN protein stability. The screen identified over 200 genes that led to the greatest increase or decrease in luciferase expression.
Using HEK293T cells stably expressing a luciferase reporter that combines the promoter and splicing based cassettes in tandem with the major portion of the native SMN2 cDNA with luciferase, we performed a genome-wide RNAi screen to identify modulators of SMN protein levels. Luciferase is expressed when full-length SMN protein is generated with luminescence signal proportional to SMN protein levels. Our luciferase-based reporter assay was used to screen Ambion Silencer Select Human Druggable Genome siRNA library (10418 genes, 3 unique siRNAs per gene) using lipid-based reverse transfection.
Briefly, 1 pmol of each siRNA was spotted to a well of a 384-well plate (Corning, Corning, NY) and 20 microL of serum-free DMEM containing […] of Lipofectamine RNAiMax (Life Technologies, Carlsbad, CA) was then added to each well. Transfected cells were maintained at 37 degrees C in 5% CO2 for 72 hours, 20 microL of ONE-Glo Reagent (Promega) was added to wells for luciferase quantification. Raw luminescence reads were normalized to Ambion(R) Silencer(R) Negative Control #2 siRNA, then log10 transformed. A robust statistical measure of median absolute deviation (MAD) to standardize siRNA activities from each screen. Common Seed Analysis was used to help prioritize clean hits as opposed to those appearing to arise from seed based off-target effects. Candidate modulators were defined as the genes having a MAD score greater than 1.0 or less than -1.0.
On the technique in general: In a reporter assay the amount or activity of a reporter protein is the signal.
Regarding CAGCGAUUUUAAAUCGUAUTT against HSD17B13, the median seed-adjusted z-score was -0.329.
In the case of GUCUGCUUUGUAUAGAUAATT against KLRC3, the median seed-adjusted z-score is 0.833.
In the case of GUCCUUAUCUUUGCAAAUATT against ARL5B it was -0.506; in that of GCAGCUGAGUUCUACAAGATT against RAG1, -1.35 (active); in that of AGAACGUGCUCUUCGCUCATT against PRKAR1B, -0.0406.
As to UGUUCAGCAUAGUUGUUUUTT against SLC12A9, the median seed-adjusted z-score was -0.0853.
In the case of GCGGUUUACUAUAGACAAATT against IKBKAP it was -0.0316; in that of CGAGAGCUCCAGAUCAUGATT against GSK3B, -0.952; in that of GAGCCACACUUUCAAGUAATT against CRIP1, -0.622.
For GGAAAGUCCUGUUUGAUCATT against RHBDL3, the median seed-adjusted z-score is 0.56.
The same measure for GCUUAUCGGUUGAUCAUCATT against SLC6A4: 1.43 (active); for GGCUGAAAACGGAGCACAATT against PCDHB16: -0.523; for CUUGUCAAGUACGACCUUATT against NINJ1: -0.061.
In the case of GCUUAUAUGUUACCAUGGATT against COG4 it was -0.508.
The same measure for UCAGUGCCCUUGUAUCAAATT against CYP4F2: -0.387; for CCCUUACCUUAAUCGACGATT against CRB1: 0.
With AUAUCGCUGUGAUGCAAAATT against PLA2G12B, the median seed-adjusted z-score is -0.162.
In the case of UCACAGUCACAUACAGAGATT against SNRPD3 it was -2.69 (active).
CCACCAUCCUACAAGCCUUTT against CYP2S1: the median seed-adjusted z-score was -0.196.
With GGAUGGGUCUCGCAAAAUATT against ZFYVE1, the median seed-adjusted z-score is -0.546.
The same measure for GGAAGACAAUUGCUAAGGUTT against TRO: 2.04 (active); for GAGUCGCUUUAGCUCCGAATT against XPNPEP2: -0.158.
Consider AGACCUCCUACGACAUUAATT against BOC, for which the median seed-adjusted z-score was -0.0192.
As for CCACGUCACCAGUACUAUATT against UBA1, the median seed-adjusted z-score was 1.34 (active).
As to GAUGAUAGCCAAACCCUCATT against ZNF626, the median seed-adjusted z-score is 0.185.
The same measure for GGGAUAUUUUCUACGCUUUTT against DNAH5: -0.45; for CGAGAAAUCCCACAAGCGATT against NOVA2: 0.
As to GAUCAUCCCUUGUCUCUUUTT against CHRNA6, the median seed-adjusted z-score was 0.21.
In the case of CCGAGUAGCUGAAAUUGUUTT against BCL2L14 it was -0.859; in that of CAAAGAGAUUUGUACAGAUTT against ZNF140, 0.587.
The same measure for GGGAACUUCUUGGAACUUUTT against KLK12: 0.243; for CUACUCAACAGACAUAAUATT against TRIP13: 1 (active).
Turning to GGCGAAGAGGGAUCAAGUATT against ZNF24, the median seed-adjusted z-score was 0.388.
The same measure for GUGUAAGGAUCAAAAAGAATT against ZNF682: -0.155; for GCAUGAGUAUCUAUGACGATT against ATP5C1: -0.0179; for CAACAAAAGUUUCAUGCUATT against STK35: 0.519.
In the case of GGUGCUACGUUAGACCAGUTT against SNRPA1 it was -2.71 (active); in that of CGGGAAGAAUCAAAGUCGATT against KRT23, -0.0696.
The same measure for GCACCGUGGUGUCAACCAUTT against KCNK12: 1.04 (active); for GGAGAUGUAUUGGUGAGAATT against CYP3A5: 0.0516.
On to CAGUGAAACUGCACCUCUATT against TGM1, for which the median seed-adjusted z-score was -0.286.
With CCAAAAUUGAAGUAAUAGATT against GTF2E2, the median seed-adjusted z-score is -1.32 (active).
In the case of GAUUGAGAAUUCUAUUGUATT against UTP6 it was -0.253.
In the case of AGAGCGGUCUGACAGUGGATT against NUDT1 it was -0.175; in that of GCCUAGACCUCUUCGCUUUTT against PASK, 0; in that of GAAUGUAUCAGCUACCGAUTT against HYAL4, -0.236.
The same measure for GCUCUUGGAUUAAAAGGUATT against STAR: 0.478; for GCCUGGAUGAAUUCGAUUATT against UBE4A: -0.285.
On to ACCCAACUCUUACUCUUAATT against RNF7, for which the median seed-adjusted z-score was -1.18 (active).
In the case of GGCUUGCUGUAAUUACCCATT against ABCB1, the median seed-adjusted z-score is -0.384.
As for GUCACUUCAUGGGCAAGAATT against NMB, the median seed-adjusted z-score was 0.746.
The same measure for UGGAAUACAUGGAUCAGAATT against HEPACAM: -0.063; for CGUCAGAUCUGAACAAGAATT against CHST4: 0.349.
As to CGUAAAUCCCUAAUCUUUATT against FOXJ1, the median seed-adjusted z-score is -0.553.
In the case of CUACUGUGGGUGUCGCAUATT against UQCRFS1 it was -1.28 (active); in that of CUACUUAAGUGUGAUAAUATT against OCLN, 0.232; in that of GCAGAAUUACAAGACAAGATT against VWA5A, 0.
Take GCAUUUGUAGGGUUACGGATT against GABRG1: the median seed-adjusted z-score was 0.312.
As to CAAACGGGCUCAUCAUAAUTT against MAX, the median seed-adjusted z-score was 0.0949.
The same measure for GGCUGAUAGUUUAGGAGUUTT against EIF5B: 1.68 (active); for GGAGACAUCUGACCCAGCATT against ARHGAP9: 0; for GACCUGUCACAGAACCAGATT against VASN: 0.213.
The same measure for GCAUCGUCAAGGAUUGGAATT against ACTR1A: 1.28 (active); for UGCAGCCUCUCCAAACUUATT against SP6: -0.176.
In the case of GGAACAAGAGUGGACGGAATT against PIAS3 it was -0.216.
Regarding GGACUUUUACACCACCUUUTT against NRXN2, the median seed-adjusted z-score was -0.485.
As for GUAACAACAUCAUCCUAGATT against HSPG2, the median seed-adjusted z-score is 0.478.
The same measure for UGAUCAACCUCAAGACGGATT against MED16: -0.6.
In the case of CACCCACCUCAGAUUGAUATT against MBTPS2 it was -0.324; in that of CCAUCUAGCUUAUCGAUAUTT against DYRK3, 0.358.
In the case of CGACGAUUCGUGCUUAAUATT against MYO5C it was 0.
In the case of GGCUUAUACAAUGUCAACATT against HOXA7, the median seed-adjusted z-score is -0.129.
The same measure for AUCCGAUGGUGGUUACUGATT against MCOLN1: -0.522; for GCAGAUCGAUUUCUCAACATT against ABCA1: -1.27 (active); for GAGGUUCCCUAAUUUCCAATT against HIF1AN: -0.0315.
On to GAAGGGCCUUUUUAUCCAATT against MCTS1, for which the median seed-adjusted z-score is 0.116.
In the case of GCUAACCACUUGGAAGAUATT against PRMT7 it was 0.204; in that of CCGUUUUGGUGAGUCAACATT against RANBP2, 1.53 (active); in that of GGAGGAUCGUUUAGACAGATT against TCF12, -0.16.
CCCUAUCAAUUUCUAUGGATT against MPP4: the median seed-adjusted z-score was 0.13.
Take CUACAUUGCUGGGACUAAUTT against RRM1: the median seed-adjusted z-score was -5.51 (active).
The same measure for CAAAGAAGCUUUUUCACUATT against CALM2: 0.127; for CAUUAUCACUGGUGCACUUTT against CHN1: 2.1e-05.
In the case of GGAUCCUGGUGAUAAGAGATT against QRICH1 it was -1.04 (active); in that of GCCGAAUCCUGAAGAGACATT against QTRTD1, 0.377.
As for GGAUUAGUGAUUAUAUGGATT against NPAS3, the median seed-adjusted z-score was -0.0316.
In the case of GGAUGAUGUGAACUACAAATT against PTDSS1, the median seed-adjusted z-score was -0.76.
For the sequence CGACAAGCCCAAUGUUUAUTT against SSU72, the median seed-adjusted z-score was -1.64 (active).
For UCCUCAACGUGUGCGAUGATT against KCNG1, the median seed-adjusted z-score is -0.00995.
In the case of CAAUCGUCCAAUGAUCUUATT against PCDHB1 it was 0.342.
In the case of CCCUUAAUUUUGUAACAGATT against SLC7A6 it was -0.0877; in that of CAGACUUGCUUAAUAGUAATT against ZFP1, 0.0391.
The same measure for CCGAAGAAGCAAUAUCGAATT against CRKRS: -1.16 (active); for GGGUUAGUGGAGACCUUUATT against ATPAF1: 0.393; for CGGAGAACAUUGUUGUUCUTT against TMTC2: 0.0277.
Take GAACUGUGAAUUAGAUGUATT against F9: the median seed-adjusted z-score was 0.332.
Regarding AAUAUUUGCUGUUCGUCAATT against MOCS2, the median seed-adjusted z-score is 0.0327.
The same measure for CAAUUCUUAUUGACUCAUATT against IFNA1: -0.625; for CCAUCUUGGUAAUGCCCAUTT against HTR1D: -0.155; for GCAACCCACCAAUAACUAATT against ADAM29: 0.904.
With GCAUCUAUGUCAACAAGAUTT against POLR2I, the median seed-adjusted z-score is -3.27 (active).
The same measure for GCAACAUCCUCAUUGUAUUTT against MCHR2: -0.658.
The same measure for GCAAACCGGUUAAUCAAGATT against GGA2: -0.142; for GACUGACAUUGAGAUUACATT against CCT3: -0.416.
As to GCAUGCUGUUAGCCGAUAATT against TOMM70A, the median seed-adjusted z-score was 0.0717.
For the sequence CAAACUAUCUCUGAAAAUATT against TRYX3, the median seed-adjusted z-score is 2.3 (active).
As for CCACGAUGAAGGAACGAGATT against PDE4A, the median seed-adjusted z-score is -0.147.
On to GAUGCAUCAUCUGAAUAAATT against CPA6, for which the median seed-adjusted z-score is 0.343.
